From the supplement of paper PMC11417369 come the findings set out here.

Over roughly 25,000 sequences, “ln(normalized median fluorescence intensity)” has its median near 7.1; the highest 2% begin near 10. Only a selection was taken, and the highest values are over-represented in it overall.

The subject of this experiment is PfSIP2 AP2 domain 1 (GST-tagged). The experiment can be described thus: gcPBM binding intensity (ln(normalized median fluorescence intensity)); higher = stronger DNA binding. The essentials: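 Probes on an Agilent 4 × 180k array were primer-extended, double-stranded and 36 bp long, taken from intergenic genomic regions, with negative controls added. GST-tagged P. falciparum DNA-binding domains from E. coli, about 25 μg on average, were applied to the array for 1 h in 1× PBS containing 1% milk, 0.2 mg/ml BSA, 0.5% salmon testes DNA and 0.03% Triton X-100. Binding intensity, obtained after Alexa488 anti-GST antibody detection and a 488 nm scan, is the highest Masliner-normalised natural-log median intensity across replicate spots of either probe orientation.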
Regarding “ACAAAATAAACCACGTGTACAAATTTATAATGTGTA [XGTACX_site1153]”, the “gcPBM binding intensity (ln)” value worked out at 7.21.
Under “TATATAATATAATTGACATGCAACCATTTTCGTGAA [TGCATGCA_site458]” stands 6.84; under “TATATATATATATAATGTACTTATATTTTTTTGAGG [XGTACX_site2638]”, 9.46; under “TTTTTTTTTGGGGGTGCATGCAAGACATATATTTAA [TGCATGCA_site228]”, 11.6.
Under “ATATAATATGGTATTACACACTGTTAAAAGTATGGC [CACACA_site5190]” stands 7.03.
As for “TTTTGAAGTAACAAATAAATAAATAAATATATAAAA [GTGCAC_negctrl_site517]”, the “gcPBM binding intensity (ln)” value amounted to 6.92.
With “GATATATTTTATATATGTACATACAATGGTAAATAT [XGTACX_site2759]”, the “gcPBM binding intensity (ln)” value amounted to 7.09.
On to “TATTAATATTTACACACATGCGCACACATAAATAAA [TGCATGCA_site609]”, for which the “gcPBM binding intensity (ln)” value was determined as 9.31.
With AAGACAATATATGCAGTGCATATACATACATATATA, the “gcPBM binding intensity (ln)” value was 8.3.
Under AATATTCATATGCAGGTGCATTAATTTTTATTAATT stands 10.4; under “ATTTAATTCGTACATACACACGCACATATATATATA [CACACA_site8415]”, 8.85.
As to “AAAAAAAAAACACACACATGCACATCATATTATATA [TGCATGCA_site133]”, the “gcPBM binding intensity (ln)” value was found to be 7.03.
Under ATAATTAAGTTATGTGTGCACTGTTAAAAATAAATG stands 10.4.
In the case of “CCATATTTAATAAAATGTACTCATTCTTTTATTTTA [XGTACX_site7802]”, the “gcPBM binding intensity (ln)” value came out at 7.11.
Turning to “AAATAAAAAGGGTGCACACAAAAATATATATATATA [CACACA_site1728]”, the “gcPBM binding intensity (ln)” value worked out at 12.4.
Take “TATATATTAATATTTACACACATGCGCACCCATAAA [CACACA_site2410]”: the “gcPBM binding intensity (ln)” value amounted to 12.1.
For “GAACAAATTAAATAGGTGCATTAACATGTTCTATTT [GTGCAC_site9729]”, the “gcPBM binding intensity (ln)” value was determined as 10.4.
As for “TAAAAATAATATTAATGTACATTACATATTAATATA [XGTACX_site1019]”, the “gcPBM binding intensity (ln)” value worked out at 6.83.
As to “TTTTTTTTTTTTTTTTGTCCGTACTGCTTTGTGTTT [XGTACX_site3687]”, the “gcPBM binding intensity (ln)” value was found to be 6.99.
As for “AATATATTGCACCATTGGACCTGAATAATTCTTCCA [CACACA_negctrl_site1071]”, the “gcPBM binding intensity (ln)” value stood at 10.6.
Turning to “AGGATAACATACAAAAGTACATAAAACTAAAAAAAC [XGTACX_site26]”, the “gcPBM binding intensity (ln)” value is 7.32.
For the sequence “TAATTAGCATAATACACATGCATACATTTATATATA [TGCATGCA_site542]”, the “gcPBM binding intensity (ln)” value turned out to be 7.01.
For “TTTTTTTTTTTCTTTGCACACAGATAACTTGAAATT [CACACA_site2184]”, the “gcPBM binding intensity (ln)” value was found to be 7.2.
Consider “TACATAAACTTTATAACACACACTTATATATATATA [CACACA_site1106]”, for which the “gcPBM binding intensity (ln)” value stood at 9.34.
As to ATATATATTGTACTAGTGCATATATATACATATATT, the “gcPBM binding intensity (ln)” value stood at 8.43.
As for ATATTTTATGTAAAGGTGCAAAACAACATTAAAAAA, the “gcPBM binding intensity (ln)” value amounted to 10.5.
Under “AATAATATATGGTGTACACAAAAGTATAAATAATTT [CACACA_site5338]” stands 7.15; under “AGGAAAAACTTGAATGCATGCGCACATTCTAGTTTG [TGCATGCA_site776]”, 6.99; under “AATATTTACAGACATGCGCACACATAAATAAATAAT [CACACA_site8760]”, 8.81.
Regarding “ATGTAAGTTGTGCATTCACACACATATATATATATA [CACACA_site9086]”, the “gcPBM binding intensity (ln)” value worked out at 9.26.
Regarding “CTATTTCAATTTAGTGCACACATTTTAATTTATAAG [CACACA_site2040]”, the “gcPBM binding intensity (ln)” value stood at 10.5.
Regarding “AAGGAGCCTATGAACACACACATGTACATATATTAA [CACACA_site4084]”, the “gcPBM binding intensity (ln)” value is 7.03.
Under TACAGTTCAATGAAGGTGCAATTAATATATAAAATA stands 10.2; under “TGATATTATTATAAGGTGCTTAAAAATAAAGATAAT [GTGCAC_site9539]”, 7.78.
Turning to “AAAAAAAATTATATATGTACTTATTAATCCTTATAT [XGTACX_site1389]”, the “gcPBM binding intensity (ln)” value is 6.86.
As to “AATATAATATATTGCACACAAAAAGTGAATTATTCT [CACACA_site1684]”, the “gcPBM binding intensity (ln)” value is 7.12.
As to “AACATTTTAAATTATACACACATTTTGAATATATAT [CACACA_site3470]”, the “gcPBM binding intensity (ln)” value was determined as 7.2.
As to “AGAAAAAAACAACATGCACACGCACCCACAAAAAAA [CACACA_site7908]”, the “gcPBM binding intensity (ln)” value is 10.2.
Regarding “TTAAATATTTTTAGAGTGCATGTAATAAAAATATAA [GTGCAC_site9414]”, the “gcPBM binding intensity (ln)” value was 10.2.
Consider “TTCAAACATATTAATTGTACATACAACAAAACCATG [XGTACX_site5149]”, for which the “gcPBM binding intensity (ln)” value came out at 7.13.
Under “ACATAAAATTGTTAAAAAATTGTATAAATAATACAT [XGTACX_negctrl_site557]” stands 6.81.
For “TATGTACAGACATATACACACCTCTATAATCTATAT [CACACA_site6482]”, the “gcPBM binding intensity (ln)” value came out at 7.09.
Regarding “TTTTTGTAAAATAAACGTACAAAACAATTGTTCATT [XGTACX_site6537]”, the “gcPBM binding intensity (ln)” value is 6.94.
To “AATTTGAAATATGTGGTGCAGTTATATAATATGTTT [GTGCAC_site9885]” belongs 10.3; to TTACACATGTATTTGGTGCATGTTGTTAACAAAATA, 9.57.
For TTCTTAAAAGGAAAGGTGCAACTTTATCATTTTCTT, the “gcPBM binding intensity (ln)” value was found to be 10.9.
Under “TATATATAGAAACACACACACACATATATATATATA [CACACA_site4116]” stands 9.25; under GAAAAATATATTCTGGTGCATGAATAAAATCATAAA, 10.2.
Consider “GGAATAGTCGGGTGCATACACACCTTAAATATAATA [CACACA_site1081]”, for which the “gcPBM binding intensity (ln)” value worked out at 11.4.
Consider “AATAATAATAAAAAGGTGCTGAAATATTTTTATTAT [GTGCAC_site9763]”, for which the “gcPBM binding intensity (ln)” value came to 8.38.
Turning to “AATATTGTATATAATAAACACACAATATTAAAAATA [CACACA_site8262]”, the “gcPBM binding intensity (ln)” value was found to be 6.99.
Regarding “ATATATTCCATAAAGGTGCTGTTAACGTGTCAACGT [GTGCAC_site9402]”, the “gcPBM binding intensity (ln)” value is 7.84.
Take “TTTATGAAACAGTGCACACATAAAAATAAATACATA [CACACA_site5631]”: the “gcPBM binding intensity (ln)” value worked out at 11.2.
Take “AAAAAAAAAAGAAATTGTACTTTTTGTTTAATAATT [XGTACX_site4681]”: the “gcPBM binding intensity (ln)” value worked out at 6.65.
In the case of “TTTTTAAAATATTTAACACACAATTATAATGCATAA [CACACA_site3932]”, the “gcPBM binding intensity (ln)” value is 7.23.
In the case of TAATAATTTTATAAAGTGCATAAAAATAAAAATTTT, the “gcPBM binding intensity (ln)” value came out at 8.89.
Take “TACAAACACCCATATACACACAAAAAAAAAATAAAA [CACACA_site5421]”: the “gcPBM binding intensity (ln)” value came out at 7.05.
Turning to “TATAATAAAATTTTTACACACTTTAAAAAAAAAAAA [CACACA_site524]”, the “gcPBM binding intensity (ln)” value is 6.88.
Turning to “TTATATTAGCCGATGGTGCATATATTTATAGGAAAA [GTGCAC_site9518]”, the “gcPBM binding intensity (ln)” value was 10.1.
Consider “ATATATTTATAATAGGTGCATATGTTTTATTTTTCC [GTGCAC_site9849]”, for which the “gcPBM binding intensity (ln)” value stood at 10.2.
“TATCAATGGAAAATATATATTTGTATATATGTAATA [XGTACX_negctrl_site257]”: the “gcPBM binding intensity (ln)” value turned out to be 7.04.
“TTTATATCATTTCTTAAAAAAAAGGAGGTAATAGAC [TGCATGCA_negctrl_site555]”: the “gcPBM binding intensity (ln)” value was 8.44.
Turning to “ATATATTATGGGTGTGCACACAATATTTATATGTTC [CACACA_site2270]”, the “gcPBM binding intensity (ln)” value stood at 8.64.
Consider “AAGAAAAATATATATATAAATAAATAAATATATATA [TGCATGCA_negctrl_site330]”, for which the “gcPBM binding intensity (ln)” value was 6.98.
For “ACATAATAAAAATGACGTACAATTTTTTTTTTTCAT [XGTACX_site8340]”, the “gcPBM binding intensity (ln)” value is 7.01.
Consider TACGTCTTTTTTTTGGTGCATAATTTTTTTGTACAA, for which the “gcPBM binding intensity (ln)” value turned out to be 10.9.
